Measured values taken from PubChem BioAssay.
Several values for one entry are separate records, joined by “and”; a condition that tells them apart may be missing. Equal entries are not always repeated. Inconclusive results are not listed. Activity calls are given as the source filed them. Unless noted, cut-off not given; nearly all actives show AC50 up to about 26 µM.

Tests used:
[1] = liver-stage malaria parasite growth inhibition, primary screen, cell-based, HepG2, luciferase luminescence, HepG2 viability (AID 624349; in the data active means parasite load remaining mostly below about 12%, no sharp cut-off; inactive means mostly above about 10%;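 further: 100% = mean of DMSO negative control wells on the same plate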); conditions: P. berghei liver stage in HepG2, luciferase luminescence, concentration not given here; parasite load remaining: stronger effect = lower value; viability: measured here: HepG2 viability without parasites
[2] = stimulators of nuclear beta-catenin in C2C12, primary screen, imaging, WNT3A-conditioned medium, mouse C2C12, NPC library (AID 1117326; in the data active means nuclear beta-catenin stimulation mostly above about 4.2%, no sharp cut-off; inactive means mostly below about 10%; further: reference of the scale not given here); conditions: stronger effect = higher value
[3] = stimulators of insulin release from INS-1E, primary screen, cell-based, 5 mM glucose, NPC library (AID 1117329;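 active means compound raises insulin release from rat beta cells at 5 mM glucose, no numeric limit stated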; further: reference of the scale not given here); conditions: rat INS-1E insulin secretion, at 10 µM, stronger effect = higher value
[4] = growth inhibition of GSK3B-pretreated HCT116 cells – cell-based, CellTiter-Glo, 0.2 to 20 µM (AID 1117336;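 active means compounds lowering colon cancer cell viability after pretreatment blocking the GSK3B kinase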); conditions: HCT116 viability after GSK3B inhibitor, at 20 µM, stronger effect = higher value
[5] = inhibition of endothelial tube formation, primary screen, imaging, VEGF stimulated, CD31 staining, tube area, NPC library (AID 1117340;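 active means compound that reduces growth-factor-driven endothelial tube area in a mixed cell culture, no cutoff stated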); conditions: VEGF-stimulated ADSC/ECFC co-culture, at 10 µM, stronger effect = higher value
[6] = glucagon-like peptide 1 release enhancers, primary assay, NCI-H716 cell line, NPC library (AID 1117341;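 active means compound raises GLP1 secretion from the human gut endocrine cells, with no numeric limit stated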; further: reference of the scale not given here); conditions: NCI-H716 cells, at 10 µM, stronger effect = higher value
[7] = HCT116 colon cancer cell growth inhibition, primary screen, CellTiter-Glo luminescence, NPC library (AID 1117342;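 active means compounds that lower survival of HCT116 colon cancer cells in the luminescence readout, no numeric limit stated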); conditions: at 20 µM (top of the series)
[8] = CellTiter-Glo luminescent readout of SW480 viability loss, NPC library primary (AID 1117343;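 active means compounds that lower viability of the colon cancer cells in the luminescence readout, with no numeric limit stated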); conditions: CellTiter-Glo luminescence; at 20 µM (top of the series) unless noted
[9] = decreased DLD-1 cellular survival, CellTiter-Glo luminescent readout, NPC compound collection, primary HTS (AID 1117346;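 active means compounds that lower survival of DLD-1 colon cancer cells in the luminescence readout, no cutoff given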); conditions: DLD-1 viability, CellTiter-Glo luminescence; at 20 µM (top of the series)
[10] = growth inhibition of DIPG glioma cells, dose response, cell-based, JHH-DIPG-1, MIPE4.0, CellTiter-Glo, qHTS (AID 1347062; cut-off not given, nearly all actives have AC50 up to about 27 µM;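 on AC50: cells exposed to compound for two days before readout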); conditions: JHH-DIPG-1 viability, CellTiter-Glo ATP luminescence
[11] = viability loss in pontine glioma line – cell-based, SU-DIPG-XXV, MIPE5.0, CellTiter-Glo, qHTS, dose response (AID 1347065); conditions: CellTiter-Glo ATP luminescence;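 further: cells exposed to compound for 48 hours before ATP readout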
[12] = JHH-DIPG-1 glioma cell viability, MIPE5.0 library, CellTiter-Glo luminescence, qHTS (AID 1347067); conditions: JHH-DIPG-1 glioma viability, CellTiter-Glo ATP luminescence;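 further: cells exposed to compound for 48 hours before readout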
[13] = SU-DIPG-XXV glioma cell viability, MIPE5.0 library, qHTS (AID 1347068; cut-off not given, nearly all actives have IC50 up to about 30 µM;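 on IC50: cells exposed to compound for 48 hours before viability readout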)
[14] = sensitizers of A549 cells to miR-34 induction, primary screen, imaging, A549 dox-inducible miR-34, nuclei and caspase counts (AID 1347080;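 active means compounds whose cell count with miR-34 switched on is under 0.7 times the count with it off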); conditions: A549 miR-34 inducible, Hoechst nuclei count, 48 h
[15] = survival rescue of mitochondrial mutant cells in low glucose, primary screen, MELAS cybrids, Rieske KO mouse fibroblasts, CellTiter-Glo (AID 1508586;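 active means mean z-score across replicates of 1.96 or higher in either the MELAS or the Rieske mutant cell line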;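 further: z relative to plate mean and SD of compound and empty wells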)
[16] = viability rescue of complex I mutant cybrids, primary screen, cell-based, galactose medium, ATP luminescence (AID 1645843;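 active means z-score of at least 1.8 in each of two replicates, scored against plate mean and spread of sample wells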;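 further: positive z means more ATP and so rescue of galactose-driven cybrid death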); conditions: complex I mutant cybrid cells, 72 h, stronger effect = higher value
[17] = growth inhibition of DIPG glioma cells, dose response, cell-based, SU-DIPG-IV, MIPE4.0, CellTiter-Glo, qHTS (AID 1347063; cut-off not given, nearly all actives have AC50 up to about 30 µM;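 further: compound exposure lasted 48 hours before the viability readout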); conditions: SU-DIPG-IV viability, CellTiter-Glo ATP luminescence
[18] = SU-DIPG-VI glioma cell viability, MIPE4.0 library, CellTiter-Glo luminescence, qHTS (AID 1347066; cut-off not given, nearly all actives have AC50 up to about 30 µM;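 further: cells exposed to compound for 48 hours before readout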); conditions: CellTiter-Glo ATP luminescence
[19] = phospholipid biosynthesis inhibitors in animal cells, primary screen, cell-based, LOPAC library, screen 4 (AID 1347384; call rule not given here); conditions: phospholipid biosynthesis inhibition screen, at 10 µM
[20] = stronger effect = lower value, cell number ratio, induced over uninduced
[21] = measured here: relative caspase fold change +Dox/-Dox
[22] = measured here: total cells with miR-34 induction, stronger effect = lower value
[23] = measured here: total cells without miR-34 induction
[24] = MELAS cybrid survival, CellTiter-Glo 48 h, stronger effect = higher value
[25] = Rieske KO mouse fibroblast survival, CellTiter-Glo 72 h

CCC1=C[C@@H]2CN(C1)Cc1c([nH]c3ccccc13)[C@@](C(=O)OC)(c1cc3c(cc1OC)N(C)[C@H]1[C@@](O)(C(=O)OC)[C@H](OC(C)=O)[C@]4(CC)C=CCN5CC[C@]31[C@@H]54)C2
parasite load remaining [1]: 30.5% (inactive)
viability [1]: 85%
nuclear beta-catenin stimulation ([2]; at 10 µM): 60.8% (active)
nuclear beta-catenin stimulation ([2]; stimulation, at 2 µM): 72.7%
insulin secretion stimulation [3]: 2.25% (inactive)
viability decrease [4]: 103% (active)
tube area decrease [5]: 106% (active)
GLP1 secretion stimulation [6]: 2.5% (inactive)
inhibition of viability [7]: 94.3% (active)
viability decrease (inhibition) [8]: 91.4% (active)
viability decrease (inhibition) [9]: 76.7% (active)
AC50 [10]: 0.0132 µM (active)
AC50 [11]: 0.204 µM (active)
AC50 [12]: 0.144 µM (active)
IC50 [13]: 1.15 µM (active)
fold change [14, 20]: 0.917 (inactive)
fold change [14, 21]: 1.02
cell count [14, 22]: 1860
cell count [14, 23]: 2030
z-score [15, 24]: -2.16 (inactive)
z-score [15, 25]: 1.89
z-score [16]: -2.04 (inactive)

Cc1ccccc1C(=O)Nc1ccc(C(=O)N2CCCC(O)c3cc(Cl)ccc32)c(C)c1 (centres undefined)
nuclear beta-catenin stimulation ([2]; at 10 µM): 3.2% (inactive)
nuclear beta-catenin stimulation ([2]; stimulation, at 2 µM): 1.4%
insulin secretion stimulation [3]: 0.15% (inactive)
viability decrease [4]: 52.2% (active)
tube area decrease [5]: 3.5% (inactive)
GLP1 secretion stimulation [6]: 2% (inactive)
inhibition of viability [7]: 38.9% (inactive)
viability decrease (inhibition) [8]: 15.2% (inactive)
viability decrease (inhibition) [9]: 21.9% (inactive)
outcome [17]: inactive
outcome [11]: inactive
outcome [18]: inactive
outcome [12]: inactive
outcome [13]: inactive
fold change [14, 20]: 0.834 (inactive) and 0.856 (inactive)
fold change [14, 21]: 0.412 and 0.955
cell count [14, 22]: 8090 and 8960
cell count [14, 23]: 9700 and 10500
z-score [15, 24]: 0.131 (inactive) and -0.387 (inactive)
z-score [15, 25]: -0.17 and 0.558
z-score [16]: 0.835 (inactive)

Cc1nnc(C(=O)NC(C)(C)c2nc(C(=O)NCc3ccc(F)cc3)c(O)c(=O)n2C)o1
nuclear beta-catenin stimulation ([2]; at 10 µM): -0.2% (inactive)
nuclear beta-catenin stimulation ([2]; stimulation, at 2 µM): 0.5%
insulin secretion stimulation [3]: 2.5% (inactive)
viability decrease [4]: -5.9% (inactive)
tube area decrease [5]: 13.9% (inactive)
GLP1 secretion stimulation [6]: -0.3% (inactive)
inhibition of viability [7]: 1% (inactive)
viability decrease (inhibition) [8]: 31.6% (inactive)
viability decrease (inhibition) [9]: 6.7% (inactive)
outcome [17]: inactive
outcome [11]: inactive
outcome [18]: inactive
outcome [13]: inactive
fold change [14, 20]: 0.902 (inactive)
fold change [14, 21]: 1.04
cell count [14, 22]: 7710
cell count [14, 23]: 8560
z-score [15, 24]: -0.159 (inactive)
z-score [15, 25]: -0.0651

CCCCN(CCCC)CC(O)c1cc(Cl)cc2c1-c1ccc(Cl)cc1/C2=C/c1ccc(Cl)cc1 (centres undefined)
nuclear beta-catenin stimulation ([2]; at 10 µM): 0.5% (inactive)
nuclear beta-catenin stimulation ([2]; stimulation, at 2 µM): -0.3%
insulin secretion stimulation [3]: -0.3% (inactive)
viability decrease [4]: 9.1% (inactive)
tube area decrease [5]: 25.1% (inactive)
GLP1 secretion stimulation [6]: -3.6% (inactive)
inhibition of viability [7]: 31% (inactive)
viability decrease (inhibition) [8]: 10.6% (inactive)
viability decrease (inhibition) [9]: 14.9% (inactive)
outcome [10]: inactive
AC50 [17]: 26.4 µM (active)
outcome [18]: inactive
AC50 [12]: 18.6 µM (active)
outcome [13]: inactive
fold change [14, 20]: 1.04 (inactive)
fold change [14, 21]: 2.5
cell count [14, 22]: 8950
cell count [14, 23]: 8560
outcome [19]: inactive
z-score [16]: 0.075 (inactive)

O=c1cc(O)c(Cl)c[nH]1
nuclear beta-catenin stimulation ([2]; at 10 µM): -0.6% (inactive)
nuclear beta-catenin stimulation ([2]; stimulation, at 2 µM): -0.5%
insulin secretion stimulation [3]: -1.9% (inactive)
viability decrease [4]: 28% (inactive)
tube area decrease [5]: -18.9% (inactive)
GLP1 secretion stimulation [6]: -0.1% (inactive)
inhibition of viability [7]: 27.8% (inactive)
viability decrease (inhibition) [8]: 54.6% (active)
viability decrease (inhibition) [9]: 12.9% (inactive)
outcome [11]: inactive
outcome [18]: inactive
outcome [12]: inactive
outcome [13]: inactive
fold change [14, 20]: 0.957 (inactive)
fold change [14, 21]: 1.21
cell count [14, 22]: 8010
cell count [14, 23]: 8380
z-score [15, 24]: -0.106 (inactive)
z-score [15, 25]: -0.13

C[C@]12CCC(=O)C=C1[C@@H]1C[C@@H]1[C@H]1[C@@H]3[C@@H]4C[C@@H]4[C@@]4(CCC(=O)O4)[C@@]3(C)CC[C@@H]12
nuclear beta-catenin stimulation ([2]; at 10 µM): 1.8% (inactive)
nuclear beta-catenin stimulation ([2]; stimulation, at 2 µM): 3%
insulin secretion stimulation [3]: 1.5% (inactive)
viability decrease [4]: 2.2% (inactive)
tube area decrease [5]: 2.8% (inactive)
GLP1 secretion stimulation [6]: 3.8% (inactive)
inhibition of viability [7]: 27.4% (inactive)
viability decrease (inhibition) [8]: -2.6% (inactive)
viability decrease (inhibition) [9]: 3.1% (inactive)
outcome [10]: inactive
outcome [18]: inactive
outcome [12]: inactive
outcome [13]: inactive

C=CC(=O)Nc1cc2c(Nc3ccc(F)c(Cl)c3)ncnc2cc1OCCCN1CCOCC1
nuclear beta-catenin stimulation ([2]; at 10 µM): 45.9% (active)
nuclear beta-catenin stimulation ([2]; stimulation, at 2 µM): 9.2%
insulin secretion stimulation [3]: 1.6% (inactive)
viability decrease [4]: 108% (active)
tube area decrease [5]: 43.3% (active)
GLP1 secretion stimulation [6]: 2.8% (inactive)
inhibition of viability [7]: 112% (active)
viability decrease (inhibition) [8]: 130% (active)
viability decrease (inhibition) [9]: 101% (active)
AC50 [10]: 18.7 µM (active)
AC50 [17]: 5.9 µM (active)
AC50 [11]: 6.61 µM (active)
AC50 [18]: 14.8 µM (active)
AC50 [12]: 9.34 µM (active)
IC50 [13]: 5.25 µM (active)

CC(C(=O)O)c1ccc2c(c1)CC(=O)c1ccccc1S2 (centres undefined)
nuclear beta-catenin stimulation ([2]; at 10 µM): -0.5% (inactive)
nuclear beta-catenin stimulation ([2]; stimulation, at 2 µM): -1.2%
insulin secretion stimulation [3]: 5.5% (inactive)
viability decrease [4]: -7.1% (inactive)
tube area decrease [5]: 2.5% (inactive)
GLP1 secretion stimulation [6]: -2% (inactive)
inhibition of viability [7]: -2.7% (inactive)
viability decrease (inhibition) [8]: 21.1% (inactive)
viability decrease (inhibition) [9]: 7.9% (inactive)
outcome [11]: inactive
outcome [13]: inactive
fold change [14, 20]: 0.901 (inactive)
fold change [14, 21]: 0.594
cell count [14, 22]: 9750
cell count [14, 23]: 10800
z-score [15, 24]: -0.314 (inactive)
z-score [15, 25]: 0.988

O=P(O)(O)C(O)(Cn1ccnc1)P(=O)(O)O
parasite load remaining [1]: 30.2% (inactive)
viability [1]: 130%
nuclear beta-catenin stimulation ([2]; at 10 µM): 0.4% (inactive)
nuclear beta-catenin stimulation ([2]; stimulation, at 2 µM): 1%
insulin secretion stimulation [3]: 0.2% (inactive)
viability decrease [4]: -1.1% (inactive)
tube area decrease [5]: 8.6% (inactive)
GLP1 secretion stimulation [6]: -0.1% (inactive)
inhibition of viability [7]: 16.4% (inactive)
viability decrease (inhibition) [8]: 32.9% (inactive)
viability decrease (inhibition) [9]: 17.2% (inactive)
outcome [10]: inactive
outcome [11]: inactive
outcome [18]: inactive
outcome [12]: inactive
outcome [13]: inactive
fold change [14, 20]: 0.851 (inactive)
fold change [14, 21]: 1.6
cell count [14, 22]: 9230
cell count [14, 23]: 10900
z-score [15, 24]: -0.129 (inactive) and 0.228 (inactive)
z-score [15, 25]: -0.459 and -1.13
z-score [16]: 0.405 (inactive)
